Shown is part of a subset that was picked to be rich in hits.
Shiga inhibitor: blocks Shiga toxin action in Vero cells; Vero cells, Shiga toxin protein synthesis inhibition reporter; inhibition, % at 38.7 µM; hit rate 9.2% among 290,000; in the data active = inhibition mostly above about 28%, no sharp cut-off; inactive = mostly below about 43%
Sm TGR inh: blocks Schistosoma mansoni thioredoxin glutathione reductase. purified TGR, DTNB reduction, TNB absorbance 405 nm. Potency, µM (series often up to 114 µM), actives largely listed as inhibitors. hit rate 3% among 360,000; also: nearly all actives have a fitted effect of over 60% in size
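TGR 20 nM + NADPH 100 uM (dispensed conc.), cpd preinc 15 min RT; start with NADPH (500 uM addition) then DTNB (15 mM addition). Kinetic TNB absorbance, 405 nm filter. Four-parameter Hill fit across titration.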
LmPK inhibitor: LmPK (Leishmania mexicana) enzyme inhibition; Q27686; purified LmPK, Kinase-Glo ATP luminescence, 1 h; Potency, µM (series often up to 57.5 µM), most hits filed as inhibitors; hit rate 0.37% among 290,000
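Purified LmPK (0.1 nM) converted ADP (0.1 mM) to ATP with PEP (0.5 mM) in imidazole buffer pH 7.2 with KCl and MgCl2, 1 h at room temperature. ATP was read by Kinase-Glo luminescence; data normalized to uninhibited and no-enzyme controls.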
CHX counter: counter-screen for Shiga toxin inhibitors: cycloheximide protein synthesis inhibition | hit rate 12% among 300,000 | cell reporter, cycloheximide protein synthesis inhibition counterscreen | max response, %; in the data active = max response mostly above about 13%, no sharp cut-off; inactive = mostly below about 14%; also: read at 38.3 µM for the half of the compounds with a filed dose
Giardia FBPA inh: Giardia lamblia aldolase inhibition; AID 2451; purified Giardia FBPA; hit rate 0.71% among 290,000; Potency, µM (top dose mostly 59.6 µM), actives largely listed as inhibitors; also: nearly all actives have a fitted effect of over 55% in size
Target sequence (A8B2U2 whole entry, looked up): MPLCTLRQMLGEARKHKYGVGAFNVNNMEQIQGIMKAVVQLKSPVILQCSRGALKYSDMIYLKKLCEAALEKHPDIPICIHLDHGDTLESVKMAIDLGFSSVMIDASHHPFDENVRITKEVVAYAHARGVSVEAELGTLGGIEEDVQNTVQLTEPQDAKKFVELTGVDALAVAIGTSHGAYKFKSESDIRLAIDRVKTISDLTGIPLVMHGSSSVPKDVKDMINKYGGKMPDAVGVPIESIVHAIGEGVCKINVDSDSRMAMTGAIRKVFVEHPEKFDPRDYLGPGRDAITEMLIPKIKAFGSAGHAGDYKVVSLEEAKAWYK
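40 nM FBPA preincubated 10 min at RT with compound (up to 57.5 uM final), then substrate plus GAPDH/TPI/NAD/arsenate coupling and diaphorase/resazurin added. Fluorescence read after 20 min at RT, 525/598 nm.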
TbPYK inhibitor: T. brucei pyruvate kinase inhibition | TbPYK enzyme, Kinase-Glo Plus ATP luminescence, 45 min | Potency, µM (top dose mostly 76.8 µM), most hits filed as inhibitors | hit rate 0.12% among 410,000 | AID 624173; also: nearly all actives have a fitted effect of over 50% in size
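Quantitative HTS: titrated library compounds versus trypanosomal pyruvate kinase in TEA buffer (pH 7.2) containing KCl, MgCl2, BSA and Tween-20. Reactions were initiated with ADP, 130 uM final. Kinase-Glo Plus luminescence was read after 45 min at RT.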
Of the large screens only hits and unclear results are named; the others gave an inactive call. Unless noted, calls follow the shape of the dose curve; as a rule, active = well fitted curve in the direction sought with a large enough effect; inconclusive = small, poorly fitted or top-dose-only effect, or another doubt; inactive = no such curve, though single readings can be large; an effect the other way counts as inactive or inconclusive.

COc1ccc(-c2cc(C(=O)Nc3cccc(Cl)c3)no2)cc1	Shiga inhibitor 85, CHX counter 42
CCN(CC(=O)Nc1ccc2c(c1)OCCO2)S(=O)(=O)c1cccs1	Shiga inhibitor 52, CHX counter 28
COc1cc(OC)cc(C(=O)Nc2cccc(NC(=O)c3ccccc3)c2)c1	none
COc1ccc(-n2c(C)cc(C(=O)CN3CCC(C)CC3)c2C)cc1	CHX counter 37
CCn1c(C)nnc1SCC(=O)Nc1nccs1	none
COc1cc(C(=O)Oc2ccc3ccc(O)cc3c2)cc(OC)c1OC	CHX counter 21
CCOc1cccc2cc(C(=O)Oc3ccc(OC)cc3)c(=O)oc12	Sm TGR inh 39.8µM
CCn1c(SCC(=O)c2ccc3c(c2)OCCO3)nnc1C(C)C	Sm TGR inh inconclusive, CHX counter 19
CC1(C)C2CCC(CN=C(N)CSS(=O)(=O)O)C1C2 (stereo unspecified)	none (no result: Shiga inhibitor, Sm TGR inh, LmPK inhibitor, CHX counter, Giardia FBPA inh)
NS(=O)(=O)c1ccc(-c2ccc(C=C3C(=O)NC(=O)NC3=O)o2)cc1	Sm TGR inh inconclusive, TbPYK inhibitor 10µM
O=C(Nc1ccon1)c1ccc2c(c1)OCO2	Shiga inhibitor 31, CHX counter 43
Cc1c(Cl)cccc1NC(=O)CCS(=O)(=O)c1cccc2nsnc12	none (no result: Shiga inhibitor, LmPK inhibitor, CHX counter, Giardia FBPA inh)
O=C(c1ccccc1)c1cccc(NC(=O)c2ccco2)c1	Shiga inhibitor 60, CHX counter 24
Cc1ccc(SCC(=O)c2ccc[nH]2)cc1	Shiga inhibitor 79, CHX counter 35
NCCC(=O)O	none (no result: Shiga inhibitor, Sm TGR inh, LmPK inhibitor, CHX counter, TbPYK inhibitor)
O=c1c2cc(F)ccc2sn1-c1ccccc1	TbPYK inhibitor inconclusive (no result: Shiga inhibitor, LmPK inhibitor, CHX counter, Giardia FBPA inh)
COc1ccc(NC(=O)CSc2nc3ccccc3n2-c2ccccc2)c([N+](=O)[O-])c1	none
COc1cccc(/C=C2\Oc3cc(OCC(=O)N4CCCCC4)ccc3C2=O)c1OC	Shiga inhibitor 45
O=C(O)Cn1cc(/C=C2\C(=O)NC(=O)N(Cc3ccco3)C2=O)c2ccccc21	Sm TGR inh 5.01µM
CCCN(C(=O)Cn1cnc2onc(-c3ccc(F)cc3)c2c1=O)c1cccc(Cl)c1	none (no result: Shiga inhibitor, LmPK inhibitor, CHX counter, Giardia FBPA inh)
Cc1ccc(NC(=O)[C@@H](CC(C)C)NC(=O)[C@@H]2Cc3ccccc3CN2)cc1	Shiga inhibitor 61.4
CN1C(=O)CC(Sc2ccccc2C(=O)O)C1=O (stereo unspecified)	Sm TGR inh inconclusive
Brc1csc(C=Nc2ccc3c(c2)OCCOCCOCCOCCO3)c1	none
CCOC(=O)c1cccc(NC(=O)COc2nsnc2N2CCOCC2)c1	none
O=C(COc1cc2oc(=O)c3c(c2cc1Cl)CCC3)NCc1ccncc1	none (no result: Giardia FBPA inh)
C=C(C)[C@H]1CC[C@]2(CO)CC[C@]3(C)[C@@H](CC[C@H]4[C@@]5(C)CC[C@@H](O)C(C)(C)[C@@H]5CC[C@@]43C)[C@H]12	none (no result: Shiga inhibitor, Sm TGR inh, LmPK inhibitor, CHX counter, TbPYK inhibitor)
O=C(Nc1ccc(N2CCN(C(=O)c3ccco3)CC2)c(Cl)c1)c1cc2ccccc2o1	CHX counter 23, Giardia FBPA inh inconclusive
COc1ccc(-c2nc3ccc([N+](=O)[O-])cc3[nH]2)cc1	Shiga inhibitor 57.5, CHX counter 60.1
COCc1cc(C)nc(SCC(=O)Nc2ccc(C)c(C)c2)c1C#N	Shiga inhibitor 98, CHX counter 44
COc1ccc(NC(=O)CN2CCC(C)CC2)cc1	Shiga inhibitor 29.8, CHX counter 15.8
C/C(CCN1CCc2nc(-c3ccccc3)c(-c3ccccc3)cc2C1)=N\O[C@@H](C)CN1CCCc2nc(C)c(C)cc21	none (no result: Shiga inhibitor, Sm TGR inh, LmPK inhibitor, CHX counter, TbPYK inhibitor)
COc1ccc(-n2nc3c(c2NC(=O)C(C)C)CSC3)cc1	none
Cc1ccc(-c2nnc(Sc3nc4ccccc4o3)c3ccccc23)cc1	none
c1ccc2sc(NCC3CCCO3)nc2c1 (stereo unspecified)	Shiga inhibitor 134, LmPK inhibitor inconclusive, CHX counter 38
Cc1cc(-n2c(C)nc3ccccc3c2=O)ccc1NC(=O)c1cccc([N+](=O)[O-])c1C	none (no result: Shiga inhibitor, LmPK inhibitor, CHX counter, Giardia FBPA inh)
CCOc1ccc(C(=O)NC(Cc2ccccc2)C(=O)OC)cc1 (stereo unspecified)	Shiga inhibitor 73, CHX counter 41
Cc1cccc(SCC(=O)Nc2ccccc2[N+](=O)[O-])c1	CHX counter 16.2
CN(C)S(=O)(=O)c1ccc(Cl)c(NC(=O)COC(=O)CCC2CCCCC2)c1	none (no result: Shiga inhibitor, Sm TGR inh, LmPK inhibitor, CHX counter, Giardia FBPA inh)
Cc1cc(C)cc(N2C(=O)CC(Sc3ccccc3C(=O)O)C2=O)c1 (stereo unspecified)	Sm TGR inh 1.3µM
Cc1ccnc(-n2c(-c3ccccc3)nc3ccccc3c2=O)c1	none
CCc1ccc(NC(=O)c2sc3nc4n(c(=O)c3c2C)CCC4)cc1	Shiga inhibitor 36, CHX counter 29 (no result: Giardia FBPA inh)
CCN1C(=O)/C(=C\c2ccco2)C(C(=O)OC)=C1C	none
Nc1c2c(nc3sc4c(c13)CCCCC4)CCCC2	Shiga inhibitor 137, CHX counter 62
CC1=NN(C(N)=S)C(=O)C1N=Nc1ccc(O)cc1 (stereo unspecified)	Shiga inhibitor 32, CHX counter 24
Cc1ccc(OCC(=O)Nc2cccc(-c3nnc(-c4ccccc4)o3)c2)c(C)c1	none
Cc1ccccc1OCC(=O)Nc1ccc2nc(SCc3ccccc3)sc2c1	none (no result: Shiga inhibitor, LmPK inhibitor, CHX counter, Giardia FBPA inh)
Cc1ccc(C(=O)OCc2cn3ccccc3n2)cc1	CHX counter 14.9
Cc1cccc(N2C(=O)CSC2c2cccnc2)c1 (stereo unspecified)	none
S=C(NCC1CCCO1)n1nnc2ccccc21 (stereo unspecified)	CHX counter 31
CCCCNC(=O)CCC(=O)Nc1ccc2nc(N3CCCCC3)cc(C)c2c1	Shiga inhibitor 63, CHX counter 31
CN(C)c1ccc(C=C(c2nnnn2-c2ccccc2)c2nnnn2-c2ccccc2)cc1	none
COc1ccc(CNC(=O)c2ccc(Cn3cc(Br)cn3)o2)cc1	Sm TGR inh inconclusive (no result: Giardia FBPA inh)
CN(C)c1ccc(/C=N/NC(=O)c2ccccn2)cc1	LmPK inhibitor 13µM, CHX counter 23, TbPYK inhibitor inconclusive
CN1CCc2c(cc(O)c(O)c2Cl)C(c2cccc(Cl)c2)C1 (stereo unspecified)	none (no result: Shiga inhibitor, Sm TGR inh, LmPK inhibitor, CHX counter, TbPYK inhibitor)
CCc1nnc(NC(=O)/C=C/c2ccco2)s1	Sm TGR inh 39.8µM, CHX counter 26.7
Cc1cc(C)cc(N2C(=O)NC(=O)/C(=C\C=C\c3ccco3)C2=O)c1	Shiga inhibitor 49, Sm TGR inh inconclusive
Cc1ccc2oc(-c3cccc(NC(=S)NC(=O)/C=C/c4ccco4)c3)nc2c1	Shiga inhibitor 69, CHX counter 52
COc1cccc2cc(-c3nnc(-c4ccc(Cl)cc4)o3)c(=O)oc12	none (no result: Shiga inhibitor, LmPK inhibitor, CHX counter, Giardia FBPA inh)
Cc1ccc(SCC(=O)NCCSC(C)(C)C)cc1	CHX counter 28.5
CN1CCN(C(=O)c2ccc(COc3cc(Cl)ccc3Cl)o2)CC1	none
C(=N\Nc1nc2ccccc2[nH]1)/c1cccc2cccnc12	Shiga inhibitor 79, CHX counter 47
